{
  "source": "PubChem BioAssay AID1542",
  "about": "(National Center for Advancing Translational Sciences (NCATS), 2009)",
  "note": "Inconclusive results are not listed. Activity calls are given as the source filed them. The call rests on the fitted dose curve; in most records, active means well fitted curve in the direction sought with a large enough effect; inconclusive means small, poorly fitted or top-dose-only effect, or effect the other way, or another doubt; inactive means no such curve, though single readings can be large or run the other way.",
  "data": [
    {"biological_target": "Pyruvate kinase PKM (Homo sapiens) (UniProt P14618)", "sequence (P14618 whole entry, looked up, canonical isoform)": "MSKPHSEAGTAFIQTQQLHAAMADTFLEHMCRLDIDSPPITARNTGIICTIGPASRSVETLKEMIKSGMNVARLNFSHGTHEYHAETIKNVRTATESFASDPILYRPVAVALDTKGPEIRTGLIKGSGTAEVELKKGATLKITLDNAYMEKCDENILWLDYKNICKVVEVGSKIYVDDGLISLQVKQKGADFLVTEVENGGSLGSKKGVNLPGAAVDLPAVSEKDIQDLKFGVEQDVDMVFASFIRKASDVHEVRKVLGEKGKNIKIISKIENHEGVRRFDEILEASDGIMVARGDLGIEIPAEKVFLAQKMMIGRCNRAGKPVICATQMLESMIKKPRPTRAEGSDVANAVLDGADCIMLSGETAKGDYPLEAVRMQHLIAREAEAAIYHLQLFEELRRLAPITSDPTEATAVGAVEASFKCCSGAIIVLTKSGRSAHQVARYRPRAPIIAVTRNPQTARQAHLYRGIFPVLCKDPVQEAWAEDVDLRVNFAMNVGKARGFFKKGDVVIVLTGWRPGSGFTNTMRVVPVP", "test": "Secondary assay for Activators of Human Pyruvate Kinase M1 isoform", "conditions": "purified hPK-M1, LDH-coupled NADH fluorescence kinetic; series mostly up to 57.5 µM", "text": "Confirmatory assay NIH Chemical Genomics Center [NCGC] Matthew G. Vander Heiden, M.D., Ph.D. [Harvard Medical School, 77 Avenue Louis Pasteur, Boston, MA 02115] NCGC Assay Overview: Human pyruvate kinase […] (hPK-M1)enzyme was supplied as a highly purified (>95% pure) preparation from Harvard Medical School and a secondary assay was used to evaluate compounds. This assay couples the formation of pyruvate from hPK-R using lactate dehydrogenase (LDH) and NADH. The depletion of NADH is followed in a fluorescent-based kinetic assay that follows the formation of pyruvate to lactate, as catalyzed LDH. Pyruvate kinase substrates, PEP and ADP, were present in the assay at 0.1 mM and 4 mM respectively. In this kinetic assay initial rates were determined by following the fluorescence of NADH depletion.\nNCGC Assay Protocol Summary: Three uL of substrate mix (final concentration, 50 mM Tris-Cl pH 8.0, 200 mM KCl, 15 mM MgCl2, 0.1 mM PEP, 4.0 mM ADP, and 0.2 mM NADH) was dispensed into black-solid 1536 well plates. 23 nL of compounds were delivered by a pin tool and 1 uL of enzyme mix (final concentrations, 10 nM hPK-M1 and 1 uM of LDH) was added. Plates were immediately placed in ViewLux (Perkin Elmer) and NADH fluorescence was determined at 30 second exposure intervals for between 3 and 6 minutes. Data were normalized to the uninhibited controls.", "values": [
      {"smiles": "O=C(N1CCc2ccc(S(=O)(=O)N3CCN(S(=O)(=O)c4ccc5c(c4)OCCO5)CC3)cc2C1)C(F)(F)F", "outcome": "inactive"},
      {"smiles": "COc1ccc(S(=O)(=O)N2CCN(S(=O)(=O)c3c(F)cccc3F)CC2)cc1", "outcome": "inactive"},
      {"smiles": "O=c1[nH]c2ccc(S(=O)(=O)N3CCN(S(=O)(=O)c4c(F)cccc4F)CC3)cc2[nH]c1=O", "outcome": "inactive"},
      {"smiles": "Cn1c2cc(C(=O)O)sc2c2cnn(Cc3ccccc3F)c(=O)c21", "outcome": "inactive"},
      {"smiles": "CCOC(=O)CCc1cc(F)c(S(=O)(=O)N2CCN(S(=O)(=O)c3ccc4c(c3)OCCO4)CC2)cc1F", "outcome": "inactive"},
      {"smiles": "O=S(=O)(c1ccc2c(c1)OCCO2)N1CCN(S(=O)(=O)c2cc(F)c(Br)cc2F)CC1", "outcome": "inactive"},
      {"smiles": "CS(=O)(=O)Nc1cccc(-c2cc(F)c(S(=O)(=O)N3CCN(S(=O)(=O)c4ccc5c(c4)OCCO5)CC3)cc2F)c1", "outcome": "inactive"},
      {"smiles": "O=C(O)Cc1cc(F)c(S(=O)(=O)N2CCN(S(=O)(=O)c3ccc4c(c3)OCCO4)CC2)cc1F", "outcome": "inactive"},
      {"smiles": "Cc1cc2c(s1)c1cnn(Cc3ccc(F)cc3)c(=O)c1n2C", "outcome": "inactive"},
      {"smiles": "O=C(O)c1cc(F)c(S(=O)(=O)N2CCN(S(=O)(=O)c3ccc4c(c3)OCCO4)CC2)cc1F", "outcome": "inactive"},
      {"smiles": "O=S(=O)(c1ccc2c(c1)OCCO2)N1CCN(S(=O)(=O)c2ccc3c(c2)OCCO3)CC1", "outcome": "inactive"},
      {"smiles": "O=S(=O)(c1ccc2c(c1)OCCCO2)N1CCN(S(=O)(=O)c2c(F)cccc2F)CC1", "outcome": "inactive"},
      {"smiles": "O=S(=O)(NC1CCC(NS(=O)(=O)c2c(F)cccc2F)CC1)c1ccc2c(c1)OCCO2", "note": "(stereo not given)", "outcome": "inactive"},
      {"smiles": "C=Cc1cc2c(s1)c1cnn(Cc3ccccc3F)c(=O)c1n2C", "outcome": "inactive"},
      {"smiles": "O=S(=O)(c1ccc2c(c1)OCCO2)N1CCN(S(=O)(=O)c2ccccn2)CC1", "outcome": "inactive"},
      {"smiles": "C[C@@H]1CN(S(=O)(=O)c2c(F)cccc2F)CCN1S(=O)(=O)c1ccc2c(c1)OCCO2", "outcome": "inactive"},
      {"smiles": "O=S(=O)(c1ccc2nc(Cl)c(Cl)nc2c1)N1CCN(S(=O)(=O)c2c(F)cccc2F)CC1", "outcome": "inactive"},
      {"smiles": "COc1ccc(S(=O)(=O)N2CCN(S(=O)(=O)c3ccc4c(c3)OCCO4)CC2)cc1", "outcome": "inactive"},
      {"smiles": "O=S(=O)(c1ccc2c(c1)OCCO2)N1CCN(S(=O)(=O)c2c(F)cccc2F)CC1", "outcome": "inactive"},
      {"smiles": "Cn1ccc2cc(S(=O)(=O)N3CCN(S(=O)(=O)c4c(F)cccc4F)CC3)ccc21", "outcome": "inactive"},
      {"smiles": "O=C(O)CCc1cc(F)c(S(=O)(=O)N2CCN(S(=O)(=O)c3ccc4c(c3)OCCO4)CC2)cc1F", "outcome": "inactive"},
      {"smiles": "O=C(O)/C=C/c1cc(F)c(S(=O)(=O)N2CCN(S(=O)(=O)c3ccc4c(c3)OCCO4)CC2)cc1F", "outcome": "inactive"},
      {"smiles": "O=S(=O)(NCC1CN(S(=O)(=O)c2c(F)cccc2F)C1)c1ccc2c(c1)OCCO2", "outcome": "inactive"},
      {"smiles": "CC(C)c1cc2c(s1)c1cnn(Cc3ccccc3F)c(=O)c1n2C", "outcome": "inactive"},
      {"smiles": "O=C(c1c(F)cccc1F)N1CCN(S(=O)(=O)c2ccc3c(c2)OCCO3)CC1", "outcome": "inactive"},
      {"smiles": "Cc1cc2c(s1)c1cnn(Cc3ccccc3F)c(=O)c1n2Cc1ccccc1F", "outcome": "inactive"},
      {"smiles": "Cc1cc2c(s1)c1cnn(Cc3cccc(F)c3)c(=O)c1n2C", "outcome": "inactive"},
      {"smiles": "COCCCc1cc(F)c(S(=O)(=O)N2CCN(S(=O)(=O)c3ccc4c(c3)OCCO4)CC2)cc1F", "outcome": "inactive"},
      {"smiles": "Cn1c2cc(S(C)(=O)=O)sc2c2cnn(Cc3ccccc3F)c(=O)c21", "outcome": "inactive"},
      {"smiles": "O=S(=O)(c1c(F)cccc1F)C1CCN(S(=O)(=O)c2ccc3c(c2)OCCO3)CC1", "outcome": "inactive"},
      {"smiles": "O=S(=O)(NC1CCN(S(=O)(=O)c2ccc3c(c2)OCCO3)CC1)c1c(F)cccc1F", "outcome": "inactive"},
      {"smiles": "Cc1cc2c(s1)c1cnn(Cc3c(F)c(F)cc(F)c3F)c(=O)c1n2C", "outcome": "inactive"},
      {"smiles": "Cc1nc2ccc(S(=O)(=O)N3CCN(S(=O)(=O)c4c(F)cccc4F)CC3)cc2s1", "outcome": "inactive"},
      {"smiles": "O=C1CN(S(=O)(=O)c2c(F)cccc2F)CCN1S(=O)(=O)c1ccc2c(c1)OCCO2", "outcome": "inactive"},
      {"smiles": "CCOC(=O)/C=C/c1cc(F)c(S(=O)(=O)N2CCN(S(=O)(=O)c3ccc4c(c3)OCCO4)CC2)cc1F", "outcome": "inactive"},
      {"smiles": "Cc1cc2c(s1)c1cnn(Cc3c(F)cccc3Cl)c(=O)c1n2C", "outcome": "inactive"},
      {"smiles": "C=Cc1cc(F)c(S(=O)(=O)N2CCN(S(=O)(=O)c3ccc4c(c3)OCCO4)CC2)cc1F", "outcome": "inactive"},
      {"smiles": "Cc1cc2c(s1)c1cnn(Cc3ccccc3F)c(=O)c1n2C", "outcome": "inactive"},
      {"smiles": "Cc1cc2c(s1)c1cnn(Cc3ccc(C(F)(F)F)cc3F)c(=O)c1n2C", "outcome": "inactive"},
      {"smiles": "COC(=O)c1cc(F)c(S(=O)(=O)N2CCN(S(=O)(=O)c3ccc4c(c3)OCCO4)CC2)cc1F", "outcome": "inactive"}
    ]}
  ]
}
